Screening results deposited in PubChem by National Center for Advancing Translational Sciences (NCATS).
The full list was thinned out, with hits kept by preference.
Lassa entry inh: qHTS for Inhibitors of binding or entry into cells for Lassa Virus; 300,000 compounds, 1.2% hits; Lassa virus pseudotype entry inhibition, cell reporter; Potency, µM (top dose mostly 37.9 µM), without a hit: top-dose activity change, negative = inhibition, most hits filed as inhibitors; calls by dose curve; tested in HEK293 cells; further: potency means the concentration at half of the fitted maximal effect; on the % scale 0 is the no-effect control and ±100 the full control effect; nearly all actives have a fitted effect of over 50% in size
AMA1 RON2 block: qHTS for Inhibitors of AMA1-RON; Towards Development of Antimalarial Drug Lead: Primary Screen. Plasmodium falciparum AMA1 (3D7) - RON2 peptide interaction. AlphaScreen AMA1-biotinylated RON2 peptide binding. Potency, µM (series often up to 58.2 µM), inactives show at the top dose activity change, negative = inhibition, actives largely listed as inhibitors. 360,000 compounds, 0.2% hits; active means well fitted inhibition curve with a large enough effect; inconclusive means small, poorly fitted or top-dose-only effect; inactive means no such curve, though single readings can be large or run the other way;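 further: potency means the concentration at half of the fitted maximal effect; 0% = vehicle wells and -100% = peptide control; nearly all actives have a fitted effect of over 45% in size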
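AMA1 (3D7) with his tag at 25 nM final met compounds first, then biotinylated RON2 peptide at 25 nM; detection used donor plus acceptor beads, 10 µg/mL apiece, read by AlphaScreen after 30 min at room temperature.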
MARV entry inh: qHTS for inhibitors of binding or entry into cells for Marburg Virus; AID 540276, 2011; Marburg virus pseudotyped entry inhibition, cell reporter; Potency, µM (top dose mostly 37.8 µM), inactives show at the highest dose activity change, negative = inhibition, usual class: inhibitors; 300,000 compounds, 1.8% hits; calls by dose curve; tested in HEK293 cells; further: potency means the concentration at half of the fitted maximal effect; on the % scale 0 is the no-effect control and ±100 the full control effect
Shiga toxin inh: A qHTS for Small Molecule Inhibitors of Shiga Toxin; Vero cells, Shiga toxin protein synthesis inhibition reporter; inhibition, % at 38.7 µM; 290,000 compounds, 9.2% hits; AID 2315, 2010; in the data active means inhibition mostly above about 28%, no sharp cut-off; inactive means mostly below about 43%; further: 0% is about no effect
Cycloheximide cs: Cycloheximide Counterscreen for Small Molecule Inhibitors of Shiga Toxin; max response, %; cell reporter, cycloheximide protein synthesis inhibition counterscreen; 300,000 compounds, 12% hits; in the data active means max response mostly above about 13%, no sharp cut-off; inactive means mostly below about 14%; further: read at 38.3 µM for the half of the compounds with a filed dose; 0% is about no effect
* marks the source's active call; other numbers are inactive results; ? = inconclusive; · = no result given; [ ] = another dose, or the depositor's remark.

SMILES	Lassa entry inh	AMA1 RON2 block	MARV entry inh	Shiga toxin inh	Cycloheximide cs
COc1ccc(C(CNC(=O)COc2ccc(F)cc2Br)N2CCCC2)cc1 (centres undefined)	·	-13%	4.5µM*	19	-6
Cc1ccc(S(=O)(=O)N2[C@@H](c3ccc(F)cc3)C(C(=O)O)=C[C@H]2CC2CCCC2)cc1	·	4%	·	·	·
Cc1nc(OCc2c(C)noc2C)c2ccccc2n1	4%	1%	3%[14.2 µM]	8	-1
CN(CC(=O)Nc1ccccc1C(F)(F)F)C(=O)c1ccc(N2C(=O)CCC2=O)cc1	-2%	5%	0%[46.1 µM]	·	·
O=C(NNC(=O)c1ccccc1F)c1ccco1	?	0%	?	40*	14
COc1ccc(-c2c3c(=O)n(C)c(=O)n(C)c3c3c(-c4ccccc4)nc4ccccc4n23)cc1	15%[46.1 µM]	·	8%[46.1 µM]	·	·
COc1ccc(S(=O)(=O)NNC(=O)C2Cc3c(ccc4ccccc34)O2)cc1 (centres undefined)	1%	-1%	-9%	-9	-3
Cn1c(-c2cccc([N+](=O)[O-])c2)[n+](C)c2ccccc21	·	-2%	·	2	-4
CCc1noc(C)c1C(=O)Nc1nnc(C2CCCCC2)s1	·	·	·	33	8
O=C(CN1CCN(c2ccccn2)CC1)Nc1ccccc1Br	·	0%	·	-5	-2
C/C(=N\NC(=O)c1nn(C)cc1Br)c1ccncc1	18%	-7%	2%	92*	55*
O=C(CC(=O)c1ccccc1)Nc1cc([N+](=O)[O-])ccc1Cl	8%	-8%	1%	67	16*
Cn1c(CN2CCCC2)nc2cc(NC(=O)c3ccc(Cl)cc3)ccc21	20%	21%	-28%	42*	35*
N/C(=N\OC(=O)Cc1ccc([N+](=O)[O-])cc1)c1cccc(Br)c1	0%	?	?	18	5
CCn1nc(C)c(CNC(=O)Nc2ccc3c(c2)OCO3)c1C	21%	-1%	1%	91	45*
CCn1cnc2cc(NCc3ccc(OC)cc3)ccc21	18%	-1%	?	46	27
CCOC(=O)[C@H]1[C@H]2COc3ccc(OC)cc3[C@H]2N2C(=O)CNC(=O)[C@@]12C	·	11%	·	·	·
CCOc1ccc(Cn2nnc(-c3ccc(S(C)(=O)=O)cc3)n2)cc1OCC	·	3%	·	·	·
Cc1ccc(C)c(NC(=O)c2ccccc2NS(=O)(=O)c2cc([N+](=O)[O-])ccc2C)c1	?	-15%	4.1µM*	-13	-2
O=C(Nc1nc(-c2ccc(F)cc2)cs1)C1CCN(C(=O)c2ccc(F)cc2)CC1	-28%[46.1 µM]	-5%	11µM*	·	·
COc1cccc(-c2cc(C(=O)Nc3ccc(OC)cc3OC)no2)c1	17%[46.1 µM]	·	-11%[46.1 µM]	·	·
COc1ccc(/C=C2/N=C3CCCCCN3C2=O)cc1OC	6%	1%	16%	11*	12
Brc1ccc(-c2nnc(-c3ccccc3Br)o2)cc1	?	13%	?	93*	82*
CCOc1ccc2nc(N(Cc3ccccc3)C(=O)CCNC(C)=O)sc2c1	-1%	1%	4%	51*	30*
S=C(NCCc1ccccc1)NCCN1CCOCC1	?	20%	?	16	6.9*
SMILES	Lassa entry inh	AMA1 RON2 block	MARV entry inh	Shiga toxin inh	Cycloheximide cs
CCOC(=O)c1c(OCC)[nH]c2c1cc(O)c1ccccc12	0%	15µM*	4%	-21	-2
Cc1ccc2nc(-c3cccc(N)c3)oc2c1	?	-3%	?	7	10
Clc1nc(Nc2ccccc2)nc(Nc2ccccc2)n1	6%	-2%	?	22	25*
COc1cc2nc(N3CCNCC3)nc(N)c2cc1OC	4%	?	?	9	-1
COc1ccc(CCN(C)C(=O)Cc2ccc(-c3ccccc3)cc2)cc1OC	?	6%	?	-7	22*
COc1ccc(CC(=O)Nc2nc(-c3cccnc3)cs2)cc1	?	6%	-5%	-10	-4
CCOc1cnc(-c2ccc(OC)cc2)o1	-17%	34%	?	55*	15*
Cn1c(=O)n(/N=C/c2ccccc2)c2ccccc21	28%	9%	7%	45*	13
CS(=O)(=O)N1N=C(c2ccco2)CC1c1ccco1 (centres undefined)	·	-17%	·	9	2
